Measurements published in PubChem BioAssay AID2284345 (EPA ToxCast).
Inconclusive results are not listed. The source made the active and inactive calls. The calls were made as follows: active = hit-call score of the fitted dose curve at least 0.9, where 1 is the maximum; inconclusive = response in the unintended direction; inactive = score below 0.9.

test system: zebrafish Glucocorticoid Receptor (GR), gene 553740; test: ATG_zfGR_EcoTox2: Attagene TRANS-FACTORIAL EcoTox-2 HepG2 Assay for zebrafish Glucocorticoid Receptor (GR)
Protocol: ATG_EcoTox2 is a cell-based, multiplexed assay created by modifying the existing Attagene TRANS-FACTORIAL system to include a panel of nuclear receptors from some or all the following species: human (Homo sapiens), african clawed frog (Xenopus laevis), rainbow trout (Oncorhynchus mykiss), japanese medaka (Oryzias latipes), and zebrafish (Danio rerio). The ECOTOX2-FACTORIAL format uses HepG2, a human liver cell line, with measurements taken at 24 hours after chemical dosing in a 24-well plate. ATG_zfGR_EcoTox2 is one of 29 assay components calculated in the ATG_EcoTox2 assay. It is designed to make measurements of mRNA induction, a form of inducible reporter, as detected with fluorescence intensity signals by Reverse transcription polymerase chain reaction (RT-PCR) and Capillary electrophoresis technology.The assay endpoint ATG_zfGR_EcoTox2 was analyzed in the positive analysis fitting direction relative to DMSO as the negative control and baseline of activity. Using a type of inducible reporter, measures of mRNA for gain-of-signal activity can be used to understand the reporter gene at the transcription factor-level as they relate to the gene for glucocorticoid receptor. Furthermore, this assay endpoint can be referred to as a primary readout, because this assay has produced multiple assay endpoints where this one serves a reporter gene function. To generalize the intended target to other relatable targets, this assay endpoint is annotated to the nuclear receptor intended target family, where the subfamily is steroidal.
Human liver HepG2 cells are transiently transfected with multiple reporter transcription units (MRTUs) in 6-well plates using FuGene 6 reagent (Roche; 3 ml FuGene/1 mg DNA). The MRTU constructs are regulated by a cis-regulating element (promoter). Each RTU expresses a GAL4-UAS that regulates the transcription of a nearby target reporter gene sequence. A major difference between the CIS and TRANS system is that in CIS activities of endogenous TFs are measured, whereas the TRANS assay evaluates changes in activities of exogenous, chimeric NR-Gal4 proteins. […] At the end of 24 hour incubation, total RNA was isolated using TriZol reagent (Invitrogen). The isolated RNA is then reverse-transcribed using oligo(dT) primer and Mo-MLV reverse transcriptase (Invitrogen) with DNAse I (Ambion) treatment for 30 min. The one-tenth of the produced cDNA was amplified by PCR using Taq DNA polymerase (Invitrogen) and two reporter sequence-specific primers. The PCR products were fluorescently labeled by primer extension with 6-arboxyfluorescein (6-FAM) 5'-labeled reporter sequence-specific primer (2 min at 95 C, 20 s at 68 C and 10 min at 72 C) and these products were digested with 5U of HpaI (New England Biolabs) for 2h at 37 C. The fragments were purified using Qiaquick PCR columns (Qiagen), analyzed on an ABI 3130xL genetic analyzer (Applied Biosystems) with peak positions identified by using a set of X-rhodamine (ROX)-labeled MapMarker1000 molecular weight standards (BioVentures). The raw capillary electrophoresis data was processed using Attagraph software (Attagene).

Row | Compound | outcome | AC50
1 | Cc1ccc(C)c(OCCCC(C)(C)C(=O)O)c1 | inactive | –
2 | Cc1c(C)c2c(c(C)c1O)CCC(C)(COc1ccc(CC3SC(=O)NC3=O)cc1)O2 (configuration not stated) | inactive | –
3 | C[C@]12C=CC(=O)C=C1CC[C@@H]1[C@@H]2C(=O)C[C@@]2(C)[C@H]1CC[C@]2(O)C(=O)CO | inactive | –
4 | CC(C)(Oc1ccc(Cl)cc1)C(=O)O | inactive | –
5 | CN(CCOc1ccc(CC2SC(=O)NC2=O)cc1)c1ccccn1 (configuration not stated) | inactive | –
6 | CC(C)OC(=O)C(C)(C)Oc1ccc(C(=O)c2ccc(Cl)cc2)cc1 | inactive | –
7 | C[C@@H]1C[C@H]2[C@@H]3CCC4=CC(=O)C=C[C@]4(C)[C@@]3(F)[C@@H](O)C[C@]2(C)[C@@]1(O)C(=O)COP(=O)(O)O | – | 4.57 nM (active)
